# Hits are enriched below; roughly 1.5% of the tested compounds scored in any of these assays.
# uPA surface inh: inhibitors of cell surface uPA generation. cell surface uPA generation assay, qHTS. Potency, µM (series often up to 38.3 µM), hits mostly inhibitors. actives 0.31% (n = 330,000). AID 540303; active = well fitted inhibition curve with a large enough effect; inconclusive = small, poorly fitted or top-dose-only effect; inactive = no such curve, though single readings can be large or run the other way; tested in mouse RAW 264.7 cells; also: nearly all actives have a fitted effect of over 55% in size
# ALOX12 inh: ALOX12 (human) lipoxygenase inhibition. purified 12hLO, xylenol orange hydroperoxide absorbance. Potency, µM (top dose mostly 108 µM), most hits filed as inhibitors. P18054. AID 1671190. actives 1.1% (n = 580,000)
# Target sequence (P18054 whole entry, looked up): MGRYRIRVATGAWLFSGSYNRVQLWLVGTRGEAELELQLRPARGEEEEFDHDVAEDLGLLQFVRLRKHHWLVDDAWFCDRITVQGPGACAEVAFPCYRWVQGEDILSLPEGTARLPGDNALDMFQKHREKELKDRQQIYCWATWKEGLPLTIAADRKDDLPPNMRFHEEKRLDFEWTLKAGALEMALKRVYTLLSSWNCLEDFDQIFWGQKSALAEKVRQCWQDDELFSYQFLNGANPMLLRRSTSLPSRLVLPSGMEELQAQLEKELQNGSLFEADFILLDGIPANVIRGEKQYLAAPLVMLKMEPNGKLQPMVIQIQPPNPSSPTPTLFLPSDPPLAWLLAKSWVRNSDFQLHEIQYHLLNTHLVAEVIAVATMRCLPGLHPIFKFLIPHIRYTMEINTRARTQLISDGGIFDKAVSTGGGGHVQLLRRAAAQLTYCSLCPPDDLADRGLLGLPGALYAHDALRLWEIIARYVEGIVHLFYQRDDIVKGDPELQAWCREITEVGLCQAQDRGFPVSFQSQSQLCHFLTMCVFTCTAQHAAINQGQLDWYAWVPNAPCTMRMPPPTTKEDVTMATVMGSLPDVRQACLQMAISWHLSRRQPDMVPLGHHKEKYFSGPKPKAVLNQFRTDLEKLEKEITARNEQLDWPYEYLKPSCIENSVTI
#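 Purified human 12hLO at 150 nM in 25 mM Hepes, 0.01% Triton X-100, pH 7.0, preincubated 15 min at room temperature with compound. Reaction started with 40 uM arachidonic acid, 30 min at room temperature. Hydroperoxide measured by Fe-xylenol orange, 573/405 nm absorbance ratio.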
# a7 integrin act: integrin-mediated muscular dystrophy alleviation activation. alpha7betagal myoblasts, beta-gal FDG fluorescence, 48 h. Potency, µM (doses to about 38.3 µM), usual class: activators. actives 0.064% (n = 350,000). AID 624291; also: nearly all actives have a fitted effect of over 60% in size
#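 Alpha7betagal+/- myoblasts (passage 13) were plated 16-24 hr, then exposed to compounds (1:260 dilution of DMSO stock) for 48 hours at 37C. After MPER lysis, β-galactosidase reporter activity was read as FDG fluorescence (ex 480/em 540) after 30 minutes.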
# IL-2 act: activates IL-2 in a cell-based reporter assay; IL-2 activation reporter assay, cell-based qHTS; stimulated with anti-CD3/CD4/CD28 beads; in transgenic mouse T cells; activation, % (series mostly up to about 46 µM); actives 0.065% (n = 360,000); AID 652025; in the data active = activation above about 50%; inconclusive = mostly about 30% to 49%
#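 Quantitative HTS in unstimulated transgenic mouse T cells, with memory T cells as non-tolerant control and PMA/ionomycin as tolerance-bypass control. Compound pretreatment lasted 60 minutes before 18 h bead stimulation; EGFP/DsRed fluorescence read.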
# Nrf2 ARE act: activators of Nrf2 (ARE) signaling. AREc32 ARE-luciferase reporter (MCF7-derived line), luminescence, 24 h. Potency, µM (titrated, usually from 46.1 µM), most hits filed as activators. actives 0.31% (n = 410,000). AID 624171; also: nearly all actives have a fitted effect of over 65% in size
#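 AREc32_Fluc, 1000 cells/well, OPTI-MEM + 5% FBS, o/n 37 deg C 5% CO2; 23 nL cpd by pin tool, 24 hr; Steady-Glo 30 min RT, luminescence.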
# A number is an active result; 0 = inactive; ? = inconclusive; - = no result given; ! = not confirmed by another sample; [ ] = dose if it differs, or a comment. Unless noted, calls follow the shape of the dose curve; as a rule, active = well fitted curve in the direction sought with a large enough effect; inconclusive = small, poorly fitted or top-dose-only effect, or another doubt; inactive = no such curve, though single readings can be large; an effect the other way counts as inactive or inconclusive.
SMILES,uPA surface inh,ALOX12 inh,a7 integrin act,IL-2 act,Nrf2 ARE act
CCOC(=O)C1(CCCc2ccccc2)CCN(C(=O)COC)CC1,0,0,0,0,0
Cc1ccc(N=C2NC(=O)/C(=C/c3cccn3C)S2)cc1C,0,0,0,0,0
CC1=C[C@@H](CNC(=O)CN(C)C)[C@H](C(C)C)C[C@H]1Cc1nc2ccc(C)cc2[nH]1,-,0,-,-,-
CCOC(=O)N1CCN(Cc2ccc(O)c3ncccc23)CC1,0,25.1µM,0,0,0
O=C(N/N=C/c1cn[nH]c1-c1ccccc1)c1ccco1,0,0,0,0,8.91µM
Cc1c([N+](=O)[O-])cnc(Sc2ccccc2)c1[N+](=O)[O-],8.9µM,0,0,0,?
COc1ccc(-c2nc3ccccn3c2NCc2ccc3c(c2)OCO3)cc1,0,0,0,0,0
COc1ccc(C)cc1NC(=O)CNC(=O)CNc1cccc(Cl)c1F,-,0,-,-,-
c1ccc2c(c1)CCN(c1nc3ccccc3n3cnnc13)C2,0,?,0,0,13µM
S=C1NC2(CCCCC2)NN1c1ccccc1,0,?,0,0,0
CN1CC(=O)N(C2CCNCC2)Cc2c1ncnc2N(C)Cc1ccc(F)cc1,-,8.91µM,-,-,-
O=C(/C=C/c1cccnc1)c1cccc(O)c1,0,8.9µM,0,0,0
CC1(c2ccccc2)N(Cc2ccccc2)C(=O)OC12CCN(Cc1c[nH]c3ccccc13)CC2 (configuration not stated),-,45µM,-,-,-
Cc1csc2ncc(C(=O)NCc3ccco3)c(=O)n12,0,0,0,0,11µM
C=CCOc1ccc(/C=C(\C#N)C(=O)NCCN2CCOCC2)cc1,-,0,-,-,-
COc1cc(OC)c(NC(=O)c2ccccc2F)cc1Cl,0,0,0,0,0
CC(C)Oc1cccc(C(=O)NC(=S)Nc2cccc(NC(=O)c3ccccc3Cl)c2)c1,0,10µM,0,0,0
O=C(Cc1ccc2c(c1)OCCCO2)NC1CCCc2c1[nH]c1ccccc21 (configuration not stated),-,50µM,-,-,-
COC[C@@H]1CN(Cc2cccc(C#N)c2)C[C@H]1C(=O)N(C)C,-,0,-,-,-
S=C(NCCc1ccncc1)Nc1ccccc1,0,0,0,0,0
COc1ccc(C(=O)NCc2nnc(SCC(=O)NC3CCCCC3)n2C)cc1,0,40µM,0,0,0
Cc1ccc(-c2cc(C(=O)Nc3ccc(F)cc3)c3ccccc3n2)o1,-,3.2µM,-,-,-
COc1cccc(OCCn2cc(C(C)=O)c3ccccc32)c1,0,25µM,0,0,0
C=CC[C@H]1CC=C[C@H](CC=C)[N+]1(C)C,-,7.1µM!,-,-,-
COc1ccc(N=C2NC(=O)/C(=C/C=C/c3ccccc3)S2)cc1,0,0,0,0,0
SMILES,uPA surface inh,ALOX12 inh,a7 integrin act,IL-2 act,Nrf2 ARE act
COc1ccc(N2CCN(CC(O)COc3c(OC)cccc3OC)CC2)cc1 (configuration not stated),0,40µM!,?,0,0
CC(Cc1ccccc1)=NNS(=O)(=O)c1ccc([N+](=O)[O-])cc1,0,20µM,0,0,0
CC(C)NC(=S)N/N=C/C1=CCC2CC1C2(C)C (configuration not stated),0,35µM,0,0,0
S=C(Nc1ccccc1)Nc1nc2ccccc2n1CCOc1ccc(Br)cc1,0,28µM,0,0,0
O=C(CSCC(=O)N(Cc1cccs1)C1CC1)c1ccccc1,-,0,-,-,-
C=CCSc1cc(C)nc2c(-c3ccccc3)cnn12,0,0,0,0,0
O=C1c2ccccc2C(=O)N1N(c1ccccc1)c1ccccc1,0,0,?,0,0
O[C@H]1[C@H](NCC2CC2)[C@H]2CO[C@H](O2)[C@@H]1N1CCCCC1,-,0,-,-,-
CCOc1ccc(/C(O)=C2\C(=O)C(=O)N(c3nccs3)C2c2ccc(C)cc2)cc1 (configuration not stated),-,6.3µM,-,-,-
CCOC(=O)c1cnc(Nc2ccc(C)cc2)c2ccccc12,-,0,-,-,-
Oc1[nH]c2ccccc2c1N=Nc1ccccc1,0,0,0,0,0
COc1ccc(CC2CCOC3(CCNCC3)C2)cc1 (configuration not stated),-,0,-,-,-
COc1ccc(-c2nc3ccccc3o2)cc1NC(=O)c1cccc(Cl)c1,-,0,-,-,-
O=C1/C(=C/c2ccco2)SC(=S)N1CCC(=O)N1CCCCC1CCO (configuration not stated),0,44.7µM,0,0,?
N#C/C(=C/c1ccc(N2CCOCC2)o1)c1ccc(Cl)cc1,0,7.94µM,0,0,12.6µM
C1=C(CCNc2ncncc2-c2nc(-c3ccccc3)no2)CCCC1,-,0,-,-,-
c1ccc(C2(c3ccccc3)CCCN(Cc3cscn3)C2)cc1,-,45µM,-,-,-
Cc1cc(C)c2c(CN3CCCCC3)cc(=O)oc2c1,0,0,0,0,0
O=C(NCc1ccccn1)c1c(OCC2CC2)cc(=O)n2c1CCCCC2,-,0,-,-,-
Cc1ccc(NC(=S)NNc2ccc(C(=O)O)cc2[N+](=O)[O-])cc1C,0,1.4µM,0,0,0
CC(C)(C)C(=O)N1CCC2(CC1)CC(=O)N(c1ccccc1)c1ccccc1O2,-,0,-,-,-
Cc1ccc(C(=O)N/N=C\c2ccc(-c3ccc([N+](=O)[O-])cc3)o2)cn1,0,0,0,?,0
CC(C#N)OC(=O)c1sccc1-c1ccccc1 (configuration not stated),-,0,-,-,-
CS(=O)(=O)N(C1CCOCC1)C1CN(C(=O)c2ccccn2)C1,-,0,-,-,-
CC(C)(C)CC(=O)N1CCN(CCc2ccccc2)CC1,-,0,-,-,-
SMILES,uPA surface inh,ALOX12 inh,a7 integrin act,IL-2 act,Nrf2 ARE act
CCCNC(=O)NC(=O)CSC1=Nc2ccccc2CS1,-,0,-,-,-
O=C(/C=C/c1ccco1)N(Cc1cccs1)Cc1cccs1,-,8.91µM,-,-,-
CCn1cc(-c2ccc(C)cc2)cc1C(=O)NCCCN1CCOCC1,-,0,-,-,-
COc1ccc(C(=O)/C(=C/O)N=Nc2ccc(F)cc2)cc1,0,11µM,0,0,0
c1ccc(-c2nc(-c3ccncc3)no2)cc1,0,0,0,0,11µM
C#CCOCCOCCOCCNc1nc(N2CCN(C(=O)[C@H]([C@@H](C)CC)n3cc(CCCN=C(N)N)nn3)CC2)nc(N2CCN(C(=O)[C@H]([C@@H](C)CC)n3cc(CCC(=O)O)nn3)CC2)n1,0,10µM,0,0,0
COCCCNc1nc(NCc2ccccc2OC)c2cnn(C)c2n1,-,?,-,-,0
Cc1nn2c(c1-c1ccccc1C(C)C)N(CCC(C)C)CCC2,-,50µM,-,-,-
C=C1C(=O)O[C@H]2[C@H]1[C@H](OC(=O)/C(C)=C\C)C[C@]1(CO1)[C@@H]1[C@H](OC(C)=O)C=C(C)[C@]21O,0,0,0,0,16µM
COc1ccccc1-c1cc(C(=O)Nc2ccc(C)cc2)no1,-,0,-,-,-
Cc1cc(N/N=C/c2c(O)ccc3ccccc23)nc(-c2ccccc2O)n1,0,0,0,0,7.08µM
COc1ccc2nc(-c3ccco3)c(-c3ccco3)nc2c1,0,18µM,0,0,?
CCCn1c(C)cc(-c2csc(N)n2)c1C,0,35µM,0,0,0
